# Source: PubChem (several laboratories)
# Rows were chosen to be rich in hits. Some 4.2% of all compounds tested hit in one or more screens of this group.
# esBAF inh: blocks esBAF chromatin remodeling in mouse ES cells; Bmi1-luciferase knock-in reporter, 24 h; 100% = twice the neutral-well signal; reporter increase, % at 12.5 µM; hit rate 2% among 350,000; AID 602393; in the data active = activation above about 40%; inconclusive = no clear call, values can overlap the other calls;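 note: 0% = median of the plate's neutral control wells and 100% = double that signal; a rise in the Bmi1 reporter signal indicates esBAF inhibition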
# MITF TRPM1 HTS: increases MITF-driven TRPM1 promoter luciferase signal; SK-MEL-5 TRPM1-promoter luciferase, 24 h; % of positive control, neutral wells = 0; activation, % at 12.5 µM; hit rate 0.75% among 300,000; AID 588334;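 active = mean activation of at least 80% with every replicate also reaching 80%; inconclusive = mean reaches 80% but some replicate falls short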;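 note: 0% = neutral control wells and 100% = parthenolide positive control wells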
# AHR activator: human AHR activation. hit rate 2.5% among 320,000. activation, % at 5 µM. AHR-responsive luciferase reporter cells, luminescence; in the data active = activation above about 47%;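 note: 0% = vehicle wells and 100% = reference agonist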
# Target sequence (P35869 whole entry, looked up): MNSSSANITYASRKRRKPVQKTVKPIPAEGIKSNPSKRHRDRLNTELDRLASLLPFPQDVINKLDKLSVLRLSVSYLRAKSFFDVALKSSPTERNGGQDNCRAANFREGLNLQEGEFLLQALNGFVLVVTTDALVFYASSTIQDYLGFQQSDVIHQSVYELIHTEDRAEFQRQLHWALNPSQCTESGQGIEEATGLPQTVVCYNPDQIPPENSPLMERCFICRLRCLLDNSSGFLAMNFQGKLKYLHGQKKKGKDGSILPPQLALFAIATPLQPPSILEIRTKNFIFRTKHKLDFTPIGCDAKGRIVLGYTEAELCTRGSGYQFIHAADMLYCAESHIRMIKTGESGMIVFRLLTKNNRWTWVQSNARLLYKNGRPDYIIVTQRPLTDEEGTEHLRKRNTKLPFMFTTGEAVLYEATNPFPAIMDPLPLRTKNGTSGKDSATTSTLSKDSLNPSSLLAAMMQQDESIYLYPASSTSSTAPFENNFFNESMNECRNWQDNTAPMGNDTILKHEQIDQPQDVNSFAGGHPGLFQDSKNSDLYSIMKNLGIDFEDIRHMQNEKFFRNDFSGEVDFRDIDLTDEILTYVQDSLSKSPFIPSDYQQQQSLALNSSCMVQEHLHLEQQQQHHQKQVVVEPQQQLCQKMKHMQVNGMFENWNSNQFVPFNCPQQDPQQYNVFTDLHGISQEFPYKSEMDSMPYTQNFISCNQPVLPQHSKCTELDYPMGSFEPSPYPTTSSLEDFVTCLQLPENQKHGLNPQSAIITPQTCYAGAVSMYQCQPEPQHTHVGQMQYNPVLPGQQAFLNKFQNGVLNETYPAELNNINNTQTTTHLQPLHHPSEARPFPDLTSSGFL
# FXN GAA850 act: increases GAA850 frataxin promoter reporter activity; HEK293 lucGAA850 FXN promoter luciferase reporter, 24 h; percent of 10 µM SAHA response; hit rate 0.56% among 360,000; activation, % at 6 µM;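 active = activation above the average of all compounds screened plus 3 SD, cutoff fixed separately per campaign, cut at about 7.5% in these data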;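 note: 0% = DMSO wells and 100% = 10 µM SAHA wells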
# Wnt bcat act: activators of Wnt/beta-catenin signaling; Wnt/beta-catenin reporter cell assay, activator, plate reader; activation, % at 9.35 µM; hit rate 1.2% among 300,000; AID 743398; in the data active = activation above about 30%, passing the limit was not always enough; inconclusive = no clear call, values can overlap the other calls;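 note: 0% = neutral control wells and 100% = positive control wells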
# An asterisk follows results filed as active; ? = inconclusive; · = no result given.
SMILES,esBAF inh,MITF TRPM1 HTS,AHR activator,FXN GAA850 act,Wnt bcat act
COc1ccc(Nc2nc(C)c3ccccc3n2)cc1,75*,60,30,7,·
Cc1ccc(N2CCN(c3ccc(NCc4nc5ccccc5n4C)cc3)CC2)cc1,·,1,66*,3,1
O=C(CC1CC1)Nc1ccc2c(c1)[C@@H]1C[C@H](CC(=O)N3CCCCC3)O[C@@H](CO)[C@@H]1O2,2,·,·,·,·
COc1ccc(-c2cn(Cc3ccc(C(N)=O)cc3)c(-c3ccncc3)n2)cc1,76*,106*,30,5,47*
CCOc1ccccc1CNc1nc2ccccc2n1C,-4,·,0,0,0
O=C(CSc1nnc(Nc2ccccc2F)s1)Nc1cccc(S(=O)(=O)N2CCCCC2)c1,43*,30,0,-1,20
COCC(=O)N[C@@H]1CC[C@H](CC(=O)NCc2ccc(Cl)cc2)O[C@@H]1CO,0,·,·,·,·
Cc1cnc(-c2nnc(N(C)C(=O)c3cccnc3)s2)cn1,7,20,24,3,14
CC(C)NC(=O)c1cc(-c2ccc3c(c2)OCO3)on1,-5,·,-2,2,43*
COc1cc(/C=N/OCC(=O)NC2CCCCC2C)ccc1OCc1ccc(Cl)cc1 (configuration not stated),98*,42,7,1,47*
O=C(NCC[C@H]1CC[C@H](NC(=O)C2CC2)[C@@H](CO)O1)Nc1ccc(C(F)(F)F)cc1,-1,·,·,·,·
CC(=O)N1N=C2c3ccccc3CCC2C1c1cccs1 (configuration not stated),·,·,60*,0,-1
CCOC(=O)c1cnc(SCc2nc(N)nc(Nc3ccccc3)n2)nc1N,4,49,19,3,0
N#Cc1ccsc1NC(=O)COC(=O)c1ccc(NC(N)=O)cc1,48*,87*,13,6,18
Cn1c(=O)c(-c2cc(=O)[nH][nH]2)c(O)c2ccccc21,·,-8,51*,1,0
CC(C)n1nnnc1SCC(=O)NCc1ccc2c(c1)OCO2,-12,-4,0,1,-2
C[C@H]1CN([C@@H](C)CO)C(=O)Cc2cc(NC(=O)NC3CCCCC3)ccc2O[C@@H]1CN(C)Cc1ccc(C(F)(F)F)cc1,2,·,·,·,·
Cc1cccc(N2CCN(Cc3ccc([N+](=O)[O-])o3)CC2)c1C,-9,1,57*,0,0
O=C(CSc1nnc(-c2ccncc2)o1)Nc1cc(Cl)ccc1C(=O)O,0,-5,1,0,-2
COc1cc(/C=C2/CCC/C(=C\c3cc(O)c(OC)c(Cl)c3)C2=O)cc(Cl)c1O,-53,-10,-6,-4,41*
CN(C)c1ccc(NC(=O)N2CCOCC2)cc1,55*,23,14,2,8
COc1cccc(C(=O)N2C[C@H]3[C@@H](c4ccccc42)[C@@H](CO)N3C(C)=O)c1,1,·,·,·,·
CCOC(=O)c1cc(-c2ccccc2)nn1Cc1cc(CC)no1,61*,73,-2,4,15
Cc1ccc(S(=O)(=O)Nc2ccc3c(c2)C(=O)N([C@@H](C)CO)C[C@@H](C)[C@H](CN(C)S(C)(=O)=O)OCCCC[C@@H](C)O3)cc1,-2,·,·,·,·
Cc1ccc(CNC(=O)COC(=O)C2CCN(S(=O)(=O)c3cccs3)CC2)cc1,2,-2,-1,0,96*
SMILES,esBAF inh,MITF TRPM1 HTS,AHR activator,FXN GAA850 act,Wnt bcat act
C[C@H]1CN([C@@H](C)CO)C(=O)CCCn2cc(nn2)CO[C@H]1CN(C)C(=O)Nc1ccccc1C(F)(F)F,1,·,·,·,·
CC[C@@]12C(=O)N(c3cccc(F)c3)C(=O)N1[C@H](c1ccc(F)cc1)[C@@H]1C(=O)N(C3CCCCC3)C(=O)[C@@H]12,·,-6,4,13*,·
Cc1cccc(Nc2nnc(SCC(=O)c3c(N)n(C4CC4)c(=O)[nH]c3=O)s2)c1,-2,9,4,2,1
O=C(C[C@H]1CC[C@@H]2[C@H](COC[C@H](O)CN2C(=O)Nc2ccc(Cl)c(Cl)c2)O1)NCc1ccc(Cl)c(Cl)c1,-5,·,·,·,·
Cc1ccc(C(=O)Cn2nnc(-c3cccs3)n2)cc1,20,43,1,2,40*
CCNC(=O)C[C@@H]1CC[C@H](NC(=O)C2CC2)[C@H](CO)O1,0,·,·,·,·
COc1c(O)ccc(/C=C(\C#N)c2nc3ccccc3[nH]2)c1[N+](=O)[O-],32,-21,50*,5,·
CC(C)(C)c1ccc(OC(=O)N2CCOCC2)cc1,45*,71,3,5,1
O=C(NN=C1CCN(Cc2ccccc2)CC1)c1ccccc1O,·,2,10,3,-1
CCCC(=O)Nc1ccc(-c2nc3ncccc3o2)cc1,37,·,·,6,37*
C#Cc1ccc([C@H]2C=C(C(=O)OCC=C)O[C@@H](OCCCCO)C2)cc1,-6,-9,49*,0,-3
CO[C@H]1CN(C)C(=O)c2cc(NS(=O)(=O)c3cn(C)cn3)ccc2OC[C@@H](C)N(Cc2cccc(F)c2)C[C@@H]1C,0,·,·,·,·
COc1ccc(/C=N/OCC(=O)NCc2cccs2)c(OC)c1,·,-5,48*,3,·
CCOC(=O)c1sc(=NC(=O)c2ccc(C)cc2)n(C)c1C,·,32,44,6,31*
COc1ccc(-c2csc(Nc3ccccn3)n2)cc1OC,74*,·,-10,4,17
Cc1ccc(NC(=O)C2C3CCCCC32)cc1[N+](=O)[O-] (configuration not stated),42*,55,1,3,16
CCc1c(C)nc(N)c(C#N)c1-c1ccccc1,1,-3,-1,2,-13
C[C@H](CO)N1C[C@H](C)[C@@H](CN(C)Cc2cncnc2)Oc2ncc(C#CC3CCCCC3)cc2C1=O,-4,·,·,·,·
Cc1ccccc1Cn1ccc(-c2ccc3c(c2)OCO3)n1,60*,73,17,1,·
Fc1ccc(-c2nc3n(n2)Cc2ccccc2-3)cc1,·,20,61*,1,·
COc1ccc(S(=O)(=O)Nc2c(O)ccc3ccccc23)cc1OC,·,·,61*,0,10
Cc1csc2nc(CSc3nc4ccccc4o3)cn12,44*,?,12,4,34*
O=C(C1CCCC1)N1[C@H](CO)[C@@H]2c3ccccc3N(S(=O)(=O)c3ccc(F)cc3)C[C@@H]21,1,·,·,·,·
CCCNC(=O)C[C@H]1CC[C@@H]2[C@@H](COc3ccc(NS(=O)(=O)c4ccccc4C)cc3C(=O)N2C)O1,-1,·,·,·,·
O=C(Cc1ccccc1)Nc1ccc(N2CCCCC2)cc1,20,62,13,7,59*
SMILES,esBAF inh,MITF TRPM1 HTS,AHR activator,FXN GAA850 act,Wnt bcat act
Cc1cc(OCC(=O)NCc2ccncc2)c2c(C)cc(=O)oc2c1,-1,-12,61*,-1,2
COc1ccccc1C=NNC(=O)c1ccccc1OCCOc1ccccc1,-6,-20,51*,-1,-4
CC(=O)c1cc2c(cc1NC(=O)Nc1cccc(Cl)c1)OCCO2,-42,-11,58*,-2,-2
Cn1cccc1/C=C1\Cc2ccccc2C1=O,53*,59,6,6,63*
O=C(Nc1ccc2c(c1)OCCO2)c1cccc(Cl)c1Cl,88*,·,21,5,15
CCCN1C(=O)/C(=C/c2ccc(N3CCOCC3)cc2)NC1=S,·,13,13,2,-2
C[C@H]1CN([C@@H](C)CO)C(=O)Cc2cc(NS(=O)(=O)c3ccccc3)ccc2O[C@H]1CN(C)S(=O)(=O)c1ccc(Cl)cc1,1,·,·,·,·
CC(=O)c1ccc(NC(=O)c2noc3c2CCCCC3)cc1,-2,89*,-6,7,·
Cc1cnc(C(=O)Nc2ccc(N3CCOCC3)cc2)cn1,30,55,-1,4,·
COc1cc(NC(=S)Nc2ccccn2)c(OC)cc1Cl,·,-8,58*,5,2
